Screening data as filed in PubChem.
Mac1 fbg enh: enhancers of CD11b/CD18 adhesion to fibrinogen, primary screen, K562 cells, luminescence; hit rate 0.07% among 93,000; ATPlite luminescence; activation, % at 10 µM; Integrin beta-2 (Homo sapiens) + Integrin alpha-M (Homo sapiens), P05107+P11215;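 active means 10 µM primary screen giving 50% or more activity, confirmed by 40% or more on retest at that dose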
Target sequence (P05107 whole entry, looked up, other chains not shown): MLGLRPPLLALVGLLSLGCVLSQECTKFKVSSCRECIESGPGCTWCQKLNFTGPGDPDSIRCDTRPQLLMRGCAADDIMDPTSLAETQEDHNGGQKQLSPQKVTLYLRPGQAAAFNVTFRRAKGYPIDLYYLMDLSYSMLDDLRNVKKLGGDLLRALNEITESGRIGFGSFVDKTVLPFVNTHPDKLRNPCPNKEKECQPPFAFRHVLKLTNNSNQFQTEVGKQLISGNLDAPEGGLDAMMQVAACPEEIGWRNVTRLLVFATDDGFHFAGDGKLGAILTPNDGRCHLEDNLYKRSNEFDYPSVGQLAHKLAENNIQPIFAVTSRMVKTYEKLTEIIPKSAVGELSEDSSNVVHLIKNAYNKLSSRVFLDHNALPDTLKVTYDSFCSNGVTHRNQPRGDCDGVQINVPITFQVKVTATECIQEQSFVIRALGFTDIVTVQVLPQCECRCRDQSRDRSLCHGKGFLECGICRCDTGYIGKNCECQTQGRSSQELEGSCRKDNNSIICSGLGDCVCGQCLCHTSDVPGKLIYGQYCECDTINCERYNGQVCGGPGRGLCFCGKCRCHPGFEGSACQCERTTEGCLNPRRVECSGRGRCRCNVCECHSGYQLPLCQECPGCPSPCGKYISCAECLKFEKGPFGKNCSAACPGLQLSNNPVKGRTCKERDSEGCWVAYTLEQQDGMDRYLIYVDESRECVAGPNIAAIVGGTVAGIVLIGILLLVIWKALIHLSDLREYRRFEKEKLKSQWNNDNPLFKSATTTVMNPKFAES
CD11b adhes inh: inhibitors of CD11b/CD18 adhesion to fibrinogen, primary screen, K562 cells, luminescence; AID 1497, 2009; inhibition, % at 10 µM; hit rate 0.54% among 93,000; ATPlite luminescence; Mn2+ added to activate the integrin;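 active means primary inhibition of 50% or more at 10 µM, then 40% or more on retest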
MRP resist rev: reversal of MRP1-mediated doxorubicin resistance, primary screen, H69AR cells, doxorubicin co-treatment. H69AR cells + 2 uM doxorubicin, CellTiter-Glo, 72 h. differential viability (reversal), % at 10 µM. hit rate 0.04% among 85,000;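 active means viability drop by adding the cancer drug above about 55%, with treated viability meeting a 40% cutoff, limit read from the data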;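 further: larger differential means the compound sensitizes cells more to doxorubicin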
Smad3 FoxH1 inh: Smad3/FoxH1 peptide binding inhibitors, primary screen, biochemical, TR-FRET | TR-FRET Smad3/Dy647-FoxH1 peptide binding, europium anti-His | inhibition, % at 25 µM | hit rate 0.29% among 88,000 | AID 630, 2007;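 active means compounds that reduce the energy-transfer binding signal between the protein and its labelled peptide by more than half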
Phagocytosis inh: inhibitors of macrophage phagocytosis, primary screen, imaging, J774A.1 cells, IgG beads | J774A.1 macrophage IgG-bead phagocytosis | AID 1029, 2008 | inhibition, % at 5 µM | hit rate 0.07% among 110,000;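 active means inhibition above the mean of the plate negative controls plus 5 SD, cut at about 13% in these data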;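 further: phagocytic index as fraction of beads internalized from green versus red external bead signal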
MRP-1 activ: H69AR viability gain despite doxorubicin, primary screen, MRP-1 activator project, H69AR cells, CellTiter-Glo. viability rescue. viability increase, % at 10 µM. hit rate 0.61% among 140,000. AID 799, 2007;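 active means viability gain under doxorubicin at or above a set limit, the compound median plus 3 SD, cut at about 4.7% in these data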;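 further: MRP-1 overexpressing cells given doxorubicin 25 µM after compound pretreatment; 18-22 h compound pretreatment then 72 h with doxorubicin before readout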
Hits are given with their value; n = inactive; x = no result shown. Rows were chosen to be rich in hits. Some 1.2% of all compounds tested hit in one or more screens of this group.

SMILES	Mac1 fbg enh	CD11b adhes inh	MRP resist rev	Smad3 FoxH1 inh	Phagocytosis inh	MRP-1 activ
CCOc1ccc(C(=O)Nc2cccc([N+](=O)[O-])c2)cc1Br	x	x	x	x	n	n
Cc1nnc2sc(-c3ccncc3)nn12	n	n	n	n	n	17.0
O=C(CCNC(=O)Cn1ccc2ccccc2c1=O)NCCc1ccccc1Cl	x	x	x	x	n	5.1
CCC(Sc1nc(=O)cc(N)n1-c1ccccc1)C(=O)Nc1ccc(Cl)cn1 (stereo unspecified)	x	x	n	n	x	x
COC(=O)N1CC(=O)N(OC)C1c1ccc(Cl)cc1Cl (stereo unspecified)	x	x	x	n	x	n
Cc1cc(N/N=C/c2ccc(O)cc2O)nc(-n2nc(C)cc2C)n1	x	x	x	x	n	5.3
CCCCNS(=O)(=O)c1ccc(S(=O)(=O)NCc2ccncc2)cc1	x	x	n	n	x	n
Cc1ccc(C2C(/C=C3/SC(=S)NC3=O)=C(c3cccs3)Oc3ccccc32)cc1 (stereo unspecified)	n	78	n	n	n	n
Cc1ccc2nc(-c3ccccc3)cn2c1	n	69	n	n	x	n
Cc1ccc2nc(SCCCCOc3ccccc3)[nH]c2c1	x	x	x	x	x	n
O=C(CSc1ccc(Cl)cc1)Nc1cc(-c2nc3ncccc3o2)ccc1Cl	n	n	x	x	n	n
CCn1cc(C(=O)O)c(=O)c2cc(F)c(N3CCNCC3)cc21	x	x	n	n	x	n
Cc1cc(NC(=O)CN2C(=O)S/C(=C\c3ccccc3)C2=O)no1	n	n	x	x	x	5.1
CC(SC1=NCCS1)C(=O)Nc1nnc(-c2ccc(F)cc2)s1 (stereo unspecified)	n	n	n	n	n	n
Cc1ccc(/C=C2\SC(=S)N(CCCC(=O)Nc3nccs3)C2=O)cc1	n	n	x	x	n	5.3
CN(/N=C/c1ccccc1O)c1ccc2ccccc2n1	x	x	x	n	x	x
CCN(C(=O)c1ccc(C(C)(C)C)cc1)c1nnc(Cn2nnc3ccccc32)s1	n	99	n	n	n	n
Cc1nnc2ccc(Oc3ccc(-c4ccccc4)cc3)nn12	n	n	n	n	n	n
Cn1c(N)c(C(=O)COC(=O)c2cc(C3CC3)nc3ccccc23)c(=O)n(Cc2ccccc2)c1=O	x	x	x	x	x	5.3
Cc1ccc(C2(C)NC(=O)N(CC(=O)Nc3cc(S(=O)(=O)N4CCOCC4)ccc3C)C2=O)cc1 (stereo unspecified)	x	x	x	x	n	n
CCCn1nc([N+](=O)[O-])c(C(C#N)c2nc3ccccc3o2)c(Cl)c1=O (stereo unspecified)	n	99	x	x	n	n
CC1(C)CCCN(C(=O)c2coc(=O)c(Br)c2)C1	x	x	n	60.5	x	n
Cc1cccc(-c2cc3nc(C)cc(NCCCN(C)C)n3n2)c1	n	n	n	n	n	n
CCCCC[C@@H](O)[C@@H]1C(=O)O[C@@H](C)[C@@H](O)C=C/C=C\C=CC=C/C=C(/C)[C@H](O)C[C@H](O)C[C@H](O)C[C@H](O)C[C@H](O)C[C@H](O)C[C@@H]1O	x	x	x	n	x	x
N=C1CCC[C@H]1C(=S)SCCC(N)=O	x	x	x	n	x	x
SMILES	Mac1 fbg enh	CD11b adhes inh	MRP resist rev	Smad3 FoxH1 inh	Phagocytosis inh	MRP-1 activ
CCc1ccc2c(c1)cc(CN(C(=S)Nc1ccc(Cl)cc1)C1CC1)c1nnnn12	n	n	x	x	n	n
C/C(N)=C(/C#N)C(=O)CSc1nc2cc(Cl)ccc2s1	n	n	x	x	n	n
N=C(N)SCc1nc(-c2ccc(Cl)cc2)no1	x	x	x	n	x	x
O=C1/C(=C/c2cccnc2)SC(=S)N1c1ccccc1	n	n	x	x	n	n
CC1=NN(C(=O)c2ccc(Br)cc2)C(O)(C(F)(F)OC(F)(F)F)C1 (stereo unspecified)	n	92.7	x	x	n	n
CO[C@@H]1/C=C\O[C@@]2(C)Oc3c(C)c(O)c4c(c3C2=O)C(=N[C@H]2CC[C@H](O)O[C@@H]2C)C=C(NC(=O)/C(C)=C\C(=O)[C@@H]2C[C@H]2[C@@H](O)[C@H](C)[C@@H](O)[C@H](C)[C@H](OC(C)=O)[C@@H]1C)C4=O	x	x	x	n	x	x
O=S1(=O)OC(c2ccc(O)cc2)(c2ccc(O)cc2)c2ccccc21	x	x	x	97	x	x
COc1ccc(-c2csc(NC(=O)c3cc(-c4cccs4)nc4ccccc34)n2)c(OC)c1	n	n	x	x	n	4.8
Oc1ccccc1CNn1cnnc1	x	x	n	n	x	n
Cc1ccc(C)c(S(=O)(=O)C(C#N)c2nc3ccccc3nc2N2CCOCC2)c1 (stereo unspecified)	n	95	n	n	n	n
CC(=O)Nc1ccc(-c2cn3cc(C)ccc3n2)cc1	x	x	x	x	n	n
Cc1ccc(/C=N/NC(=O)CSCc2ccc(Cl)cc2)cc1	n	n	x	x	n	6.3
COC(=O)Oc1ccc(/C=N/NC(=O)CSCc2ccccc2Br)cc1OC	n	54	x	x	n	n
COc1ccc(/C=N/Nc2cc(C)nc(-n3nc(C)cc3C)n2)cc1	x	x	x	x	n	9.1
CC1CCC(NC(=O)Cn2c3c(c(-c4ccccc4Cl)cc2=O)CCC3)CC1 (stereo unspecified)	n	n	n	n	n	8.2
CC1=CC(C)(C)N(S(=O)(=O)c2ccc(C)cc2)c2cc(C)ccc21	n	79	n	n	n	n
Cc1[nH]n(-c2ccccc2)c(=O)c1N=Nc1nccs1	n	56	x	x	n	n
C=C(C)c1cccc(C(C)(C)NC(=O)N2CCCC2)c1	x	x	n	n	x	n
O=C(N/N=C/c1ccccn1)c1cc(-c2ccc3ccccc3c2)n[nH]1	n	n	x	x	n	7.5
Cc1ccc(CCN2CC(C(=O)NCCN3CCCCCC3)CC2=O)cc1 (stereo unspecified)	n	n	n	n	n	n
ClC(Cl)(c1nnnn1-c1ccccc1)c1nnnn1-c1ccccc1	x	x	x	x	n	n
CCOC(=O)c1sc(-c2ccccc2)cc1NC(=O)Nc1ccccc1	n	n	x	x	n	6.0
COC(=O)c1sc(NC(=O)c2oc3ccccc3c2C)nc1C	n	n	n	n	n	n
O=C(COC(=O)CCCOc1ccc(Cl)cc1Cl)Nc1cccc(Cl)c1	x	x	x	x	n	n
Cc1cc(-c2cc(C)c(O)c(C(C)(C)C)c2)cc(C(C)(C)C)c1O	x	x	x	63	x	x
SMILES	Mac1 fbg enh	CD11b adhes inh	MRP resist rev	Smad3 FoxH1 inh	Phagocytosis inh	MRP-1 activ
Cn1c(=O)c2c(ncn2CN2CCN(Cn3cnc4c3c(=O)n(C)c(=O)n4C)CC2)n(C)c1=O	x	x	x	97.6	x	x
CC1=NN(C(=O)c2csc(C)c2)C(O)(C(F)(F)F)C1 (stereo unspecified)	n	n	x	x	n	n
COC(=O)N/N=C\c1ccc(-c2cc(Cl)c(Cl)cc2Cl)o1	x	x	x	x	n	n
N/C(=N\c1nc2c(c(=O)[nH]1)CCC2)Nc1ccccc1C(F)(F)F	n	n	x	x	n	n
Cc1ccc(CCN2CC(C(=O)NCCCN3CCCCCC3)CC2=O)cc1 (stereo unspecified)	n	n	n	66.2	n	n
C=CCn1c(C)cc(C(=O)COC(=O)[C@@H](NC(=O)c2ccccc2Cl)C(C)C)c1C	n	79	x	x	n	n
